# From PubChem BioAssay (NCI)
# About 79,000 compounds went through this panel and 15% of them were active in at least one assay; those are over-represented in the sample as a whole. A number with no mark means an inactive call. The source made the active and inactive calls. No stated cut-off is given here; in the data, active means growth inhibition above about 70%; inactive means the rest.
# Tests used:
# [1] = NCI Yeast Anticancer Drug Screen. Data for the mec2-1 strain (AID 157); settings: S. cerevisiae mec2-1 strain, stronger effect = higher value
# Method in brief: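 Test agents were screened against the mec2-1 yeast strain, with defined DNA repair or cell cycle alteration. Growth was scored as inhibition against vehicle-only controls.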
# [2] = NCI Yeast Anticancer Drug Screen. Data for the rad14 strain (AID 159);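 further: 0% = growth of vehicle-treated control cultures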; settings: S. cerevisiae rad14 strain growth inhibition, stronger effect = higher value
# Method in brief: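 Growth inhibition vs vehicle controls; genetically altered yeast strain (DNA damage repair defect) treated with test compounds.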
# [3] = NCI Yeast Anticancer Drug Screen. Data for the sgs1 mgt1 strain (AID 161);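 further: 0% = growth of cultures given vehicle only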; settings: S. cerevisiae sgs1 mgt1 strain, stronger effect = higher value
# Method in brief: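 Inhibition of yeast growth, normalised to vehicle-treated controls, is reported for a strain bearing genetic alterations in DNA damage repair.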
# [4] = NCI Yeast Anticancer Drug Screen. Data for the CLN2oe strain (AID 163);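 further: 0% = growth of vehicle-only control cultures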; settings: S. cerevisiae CLN2oe strain, stronger effect = higher value
# Method in brief: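 Here, growth inhibition in a cell-cycle-altered yeast strain after compound exposure was quantified against vehicle control growth.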
# [5] = NCI Yeast Anticancer Drug Screen. Data for the cln2 rad14 strain (AID 165);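 further: 0% = growth equal to vehicle treated cultures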; settings: S. cerevisiae cln2 rad14 strain, stronger effect = higher value
# Method in brief: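 Growth of compound-exposed yeast (cln2 rad14 genotype) measured and expressed as inhibition relative to vehicle.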
# [6] = NCI Yeast Anticancer Drug Screen. Data for the bub3 strain (AID 167); settings: S. cerevisiae bub3 mutant strain, stronger effect = higher value
# Method in brief: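 Readout: yeast growth inhibition, expressed relative to vehicle-only wells. The test organism is a mutant strain from a panel with lesions in DNA repair or checkpoint genes.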
# [7] = NCI Yeast Anticancer Drug Screen. Data for the wt2 strain (AID 169);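 further: 0% = growth of vehicle-treated yeast cultures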; settings: S. cerevisiae wt2 strain growth inhibition, stronger effect = higher value
# Method in brief: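 Genetically defined yeast strains from a DNA-repair/cell-cycle panel were used. Compound-exposed yeast growth was measured, and the inhibition was calculated relative to vehicle treatment.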
# [8] = NCI Yeast Anticancer Drug Screen. Data for the mlh1 strain (AID 171);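 further: 0% = growth of vehicle-treated control cultures of the same strain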; settings: S. cerevisiae mlh1 strain growth inhibition, stronger effect = higher value
# Method in brief: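 Here the genetically defined yeast mutant is grown with each compound, and the extent to which its growth falls below that of vehicle-exposed cells is reported.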
# [9] = NCI Yeast Anticancer Drug Screen. Data for the mlh1 rad18 strain (AID 175); settings: S. cerevisiae mlh1 rad18 strain growth inhibition, stronger effect = higher value
# Method in brief: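 In this whole-cell yeast screen, a strain with altered DNA damage repair is challenged with compound, and its growth is measured against matched vehicle-treated controls.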
# [10] = NCI Yeast Anticancer Drug Screen. Data for the rad18 strain (AID 177); settings: S. cerevisiae rad18 mutant growth inhibition, stronger effect = higher value
# Method in brief: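 Screen uses a yeast strain with a defined lesion in DNA damage repair; compound effect is read as loss of growth compared to untreated vehicle cultures.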
# [11] = NCI Yeast Anticancer Drug Screen. Data for the wt1 strain (AID 149);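 further: 0% = growth of vehicle-treated wt1 cultures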; settings: S. cerevisiae wt1 strain (SPY 50644) growth inhibition, stronger effect = higher value
# Method in brief: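 Growth inhibition read against vehicle controls after compound exposure of the wt1 yeast strain.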
# [12] = NCI Yeast Anticancer Drug Screen. Data for the rad50EPP+ strain (AID 151);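 further: 0% = growth of vehicle-treated control cultures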; settings: S. cerevisiae rad50 mutant strain, stronger effect = higher value
# Method in brief: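 One strain with a rad50 alteration (rad50EPP+) was compound-treated, its growth then compared to that of vehicle controls.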
# [13] = NCI Yeast Anticancer Drug Screen. Data for the mgt1 strain (AID 153); settings: S. cerevisiae mgt1 mutant growth inhibition, stronger effect = higher value
# Method in brief: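 After exposure of the mgt1 yeast mutant to compound, growth was measured and reported as inhibition compared with vehicle controls.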
# [14] = NCI Yeast Anticancer Drug Screen. Data for the rad50 strain (AID 155);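 further: 0% = growth of vehicle-only cultures of the same strain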; settings: S. cerevisiae rad50 strain growth inhibition, stronger effect = higher value
# Method in brief: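 Readout: growth inhibition relative to vehicle-treated cultures. Compound exposure was carried out in a genetically defined yeast strain deficient in DNA damage repair.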
# [15] = NCI Yeast Anticancer Drug Screen. Data for the sgs1 strain (AID 173);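 further: 0% = growth of vehicle-only control cultures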; settings: S. cerevisiae sgs1 mutant, stronger effect = higher value
# Method in brief: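 Relative growth inhibition, referenced to vehicle, was determined in a yeast strain with a defined alteration affecting DNA damage repair or cell cycle control after compound exposure.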
# [16] = at 5.0 µM (retest, dose inferred, filed as 0.5)
# [17] = at 50.0 µM (retest, dose inferred, filed as 5.0)
compound,measurement,setting,value
CC1=NN(C(=O)CC(=O)N(C(=O)c2ccccc2)c2ccc(Cl)cc2)C(=O)C1N=Nc1ccc([N+](=O)[O-])cc1 (stereo unspecified),growth inhibition,[1]; at 100.0 µM,68%
same,growth inhibition,[2]; at 1.2 µM,-1%
same,growth inhibition,[2]; at 3.7 µM,7%
same,growth inhibition,[2]; at 11.0 µM,23%
same,growth inhibition,[2]; at 33.0 µM,44%
same,growth inhibition,[2]; at 100.0 µM,53%
same,growth inhibition,[3]; [16],-1%
same,growth inhibition,[3]; [17],49%
same,growth inhibition,[3]; at 50.0 µM,77.7% (active)
same,growth inhibition,[4]; at 1.2 µM,-11%
same,growth inhibition,[4]; at 3.7 µM,6%
same,growth inhibition,[4]; at 11.0 µM,48%
same,growth inhibition,[4]; at 33.0 µM,75% (active)
same,growth inhibition,[4]; at 100.0 µM,77% (active)
same,growth inhibition,[5]; [16],63%
same,growth inhibition,[5]; [17],66%
same,growth inhibition,[5]; at 50.0 µM,55.8%
same,growth inhibition,[6]; at 1.2 µM,-5%
same,growth inhibition,[6]; at 3.7 µM,-6%
same,growth inhibition,[6]; [16],4%
same,growth inhibition,[6]; at 11.0 µM,30%
same,growth inhibition,[6]; at 33.0 µM,63%
same,growth inhibition,[6]; [17],67%
same,growth inhibition,[6]; at 50.0 µM,85% (active)
same,growth inhibition,[6]; at 100.0 µM,71% (active)
same,growth inhibition,[7]; at 1.2 µM,-4%
same,growth inhibition,[7]; at 3.7 µM,7%
same,growth inhibition,[7]; at 11.0 µM,64%
same,growth inhibition,[7]; at 33.0 µM,87% (active)
same,growth inhibition,[7]; at 100.0 µM,82% (active)
same,growth inhibition,[8]; at 1.2 µM,0%
same,growth inhibition,[8]; at 3.7 µM,8%
same,growth inhibition,[8]; at 11.0 µM,36%
same,growth inhibition,[8]; at 33.0 µM,59%
same,growth inhibition,[8]; at 100.0 µM,69%
same,growth inhibition,[9]; [16],24%
same,growth inhibition,[9]; [17],75% (active)
same,growth inhibition,[9]; at 50.0 µM,81% (active)
same,growth inhibition,[10]; at 1.2 µM,4%
same,growth inhibition,[10]; at 3.7 µM,11%
same,growth inhibition,[10]; at 11.0 µM,62%
same,growth inhibition,[10]; at 33.0 µM,85% (active)
same,growth inhibition,[10]; at 100.0 µM,84% (active)
Cc1cccc[c]1[Sn]([Cl])([S]/C(C#N)=N/N=C/c1ccc(N(C)C)cc1)[c]1ccccc1C,growth inhibition,[11]; at 1.2 µM,-4%
same,growth inhibition,[11]; at 3.7 µM,-3%
same,growth inhibition,[11]; at 11.0 µM,-8%
same,growth inhibition,[11]; at 33.0 µM,35%
same,growth inhibition,[11]; at 100.0 µM,48%
same,growth inhibition,[12]; at 1.2 µM,0%
same,growth inhibition,[12]; at 3.7 µM,-1%
same,growth inhibition,[12]; at 11.0 µM,0%
same,growth inhibition,[12]; at 33.0 µM,12%
same,growth inhibition,[12]; at 100.0 µM,13%
same,growth inhibition,[13]; at 1.2 µM,-3%
same,growth inhibition,[13]; at 3.7 µM,-6%
same,growth inhibition,[13]; at 11.0 µM,-8%
same,growth inhibition,[13]; at 33.0 µM,37%
same,growth inhibition,[13]; at 100.0 µM,91% (active)
same,growth inhibition,[14]; at 1.2 µM,-3%
same,growth inhibition,[14]; at 3.7 µM,-1%
same,growth inhibition,[14]; [16],40%
same,growth inhibition,[14]; at 11.0 µM,12%
same,growth inhibition,[14]; at 33.0 µM,67%
same,growth inhibition,[14]; [17],89% (active)
same,growth inhibition,[14]; at 50.0 µM,97.4% (active)
same,growth inhibition,[14]; at 100.0 µM,94% (active)
same,growth inhibition,[1]; at 1.2 µM,2%
same,growth inhibition,[1]; at 3.7 µM,-1%
same,growth inhibition,[1]; [16],9%
same,growth inhibition,[1]; at 11.0 µM,8%
same,growth inhibition,[1]; at 33.0 µM,51%
same,growth inhibition,[1]; [17],90% (active)
same,growth inhibition,[1]; at 50.0 µM,98.2% (active)
same,growth inhibition,[1]; at 100.0 µM,93% (active)
same,growth inhibition,[2]; at 1.2 µM,-1%
same,growth inhibition,[2]; at 3.7 µM,3%
same,growth inhibition,[2]; at 11.0 µM,11%
same,growth inhibition,[2]; at 33.0 µM,58%
same,growth inhibition,[2]; at 100.0 µM,93% (active)
same,growth inhibition,[3]; [16],37%
same,growth inhibition,[3]; [17],92% (active)
same,growth inhibition,[3]; at 50.0 µM,98.3% (active)
same,growth inhibition,[4]; at 1.2 µM,0%
same,growth inhibition,[4]; at 3.7 µM,0%
same,growth inhibition,[4]; at 11.0 µM,2%
same,growth inhibition,[4]; at 33.0 µM,53%
same,growth inhibition,[4]; at 100.0 µM,94% (active)
same,growth inhibition,[5]; [16],25%
same,growth inhibition,[5]; [17],89% (active)
same,growth inhibition,[5]; at 50.0 µM,97.1% (active)
same,growth inhibition,[6]; at 1.2 µM,-8%
same,growth inhibition,[6]; at 3.7 µM,-6%
same,growth inhibition,[6]; [16],34%
same,growth inhibition,[6]; at 11.0 µM,0%
same,growth inhibition,[6]; at 33.0 µM,46%
same,growth inhibition,[6]; [17],92% (active)
same,growth inhibition,[6]; at 50.0 µM,97.2% (active)
same,growth inhibition,[6]; at 100.0 µM,89% (active)
same,growth inhibition,[8]; at 1.2 µM,3%
same,growth inhibition,[8]; at 3.7 µM,-5%
same,growth inhibition,[8]; at 11.0 µM,-4%
same,growth inhibition,[8]; at 33.0 µM,35%
same,growth inhibition,[8]; at 100.0 µM,90% (active)
same,growth inhibition,[15]; at 1.2 µM,-1%
same,growth inhibition,[15]; at 3.7 µM,-3%
same,growth inhibition,[15]; at 11.0 µM,-1%
same,growth inhibition,[15]; at 33.0 µM,66%
same,growth inhibition,[15]; at 100.0 µM,94% (active)
same,growth inhibition,[9]; [16],47%
same,growth inhibition,[9]; [17],86% (active)
same,growth inhibition,[9]; at 50.0 µM,98.4% (active)
same,growth inhibition,[10]; at 1.2 µM,0%
same,growth inhibition,[10]; at 3.7 µM,-2%
same,growth inhibition,[10]; at 11.0 µM,10%
same,growth inhibition,[10]; at 33.0 µM,61%
same,growth inhibition,[10]; at 100.0 µM,92% (active)
